Assay results: the supplement of paper PMC12350171
Structures can show the parent of a compound that is named as a salt. Values without a mark were called inactive.

Key:
Details in all cases: 20 µM
[1] = system: Salmonella enterica typhimurium; test: growth AUC normalised to DMSO control (fraction of control); higher = less growth inhibition, active = hit call of the paper
Outline: (§1)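 Hemin and NAD were added to the medium for Haemophilus parainfluenzae. All pathogens, after two anaerobic passages, were inoculated at a starting OD578 of 0.01 into pre-reduced mGAM plates with 20 μM compound and 1% DMSO under breathable seals, and OD578 was read hourly for 24 h in three biological replicates. AUC of each growth curve was obtained with the trapezoidal rule up to the exponential-to-stationary transition and normalised to DMSO controls from the same plate.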

Shigella flexneri = test: as above
Outline: as §1

Vibrio cholerae = test: as above
Outline: as §1

[2] = system: Yersinia pseudotuberculosis; test: as above
Outline: as §1

P. vulgatus RND KO = test: growth AUC normalised to DMSO control (median) (fraction of control); higher = less growth inhibition, active = hit call of the paper
Outline: (§2)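 Area under the growth curve, calculated by the trapezoidal rule up to entry into stationary phase, was normalised to vehicle wells on the same plate. Strains had been passaged twice overnight without oxygen and then grown in mGAM in 96-well plates from OD578 0.01, each with an approved-drug library compound at 20 μM in 1% DMSO. OD578 was read hourly over 24 h in an anaerobic incubator, and the median of three biological replicates is given.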

P. vulgatus WT = test: as above
Outline: as §2

[3] = system: S. enterica typhimurium WT; test: as above
Outline: as §2

[4] = system: S. enterica typhimurium tolC KO; test: as above
Outline: as §2
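Throughout, for growth AUC normalised to DMSO control (median): active when median AUC fell below 0.1.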

| Structure (SMILES) | growth AUC normalised to DMSO control [1] | growth AUC normalised to DMSO control (Shigella flexneri) | growth AUC normalised to DMSO control (Vibrio cholerae) | growth AUC normalised to DMSO control [2] | growth AUC normalised to DMSO control (P. vulgatus RND KO) | growth AUC normalised to DMSO control (P. vulgatus WT) | growth AUC normalised to DMSO control [3] | growth AUC normalised to DMSO control [4] |
| --- | --- | --- | --- | --- | --- | --- | --- | --- |
| Nc1nc(F)nc2c1ncn2[C@@H]1O[C@H](CO)[C@@H](O)[C@@H]1O [Fludarabine] | 0.963 | 0.933 | 0.997 | 0.988 | 0.994 | 0.999 | 0.994 | 0.991 |
| CCCN(CCC)C(=O)C(CCC(=O)O)NC(=O)c1ccccc1 (configuration not stated) [Proglumide] | 1.01 | 1.04 | 1.05 | 1.02 | 1.02 | 1.06 | 1 | 0.99 |
| C[C@H](CCC(=O)O)[C@H]1CC[C@H]2[C@@H]3[C@@H](O)C[C@@H]4C[C@H](O)CC[C@]4(C)[C@H]3CC[C@]12C [Urosiol] | 0.971 | 1.02 | 1.04 | 1.01 | 1.02 | 1.02 | 1 | 1.01 |
| O=C(O)CNC(=O)C(CS)Cc1ccccc1 (configuration not stated) [Thiorphan] | 1.02 | 1.05 | 1.08 | 1.01 | 0.993 | 1 | 0.997 | 0.995 |
| N=C(N)N/N=C/c1c(Cl)cccc1Cl [Guanabenz acetate] | 0.936 (active) | 0.998 | 1.03 | 0.973 | 0.983 | 0.98 | 0.946 | 0.967 |
| O=C(O)c1ccccc1Nc1cccc(C(F)(F)F)c1 [Flufenamic acid] | 0.992 | 0.963 | 0.906 | 0.981 | 0.833 | 0.849 | 1.01 | 0.968 |
| O=C1Cc2cc(CCN3CCN(c4nsc5ccccc45)CC3)c(Cl)cc2N1 [Ziprasidone  hydrochloride monohydrate] | 1.02 | 1.06 | 1.01 | 1 | 1.03 | 1.07 | 1.02 | 1 |
| Cc1cc(C(C)(C)C)cc(C)c1CC1=NCCN1 [Xylometazoline hydrochloride] | 1.03 | 0.999 | 0.999 | 0.989 | 1.02 | 1.02 | 0.995 | 0.989 |
| C[C@@H]1[C@H](O)[C@@H](C)/C=C/C=C/C=C/C=C/C=C/C=C/C=C/[C@H](O[C@@H]2O[C@H](C)[C@@H](O)[C@H](N)[C@@H]2O)C[C@@H]2O[C@](O)(C[C@@H](O)C[C@@H](O)[C@H](O)CC[C@@H](O)C[C@@H](O)CC(=O)O[C@H]1C)C[C@H](O)[C@H]2C(=O)O [Amphotericin B] | 1.02 | 1.1 | 1.05 | 1.02 | 1.04 | 1.1 | 1.01 | 0.988 |
| Cn1cnc([N+](=O)[O-])c1Sc1ncnc2[nH]cnc12 [Azathioprine] | 1 | 0.992 | 1.01 | 1.01 | 0.955 | 0.92 | 1.02 | 0.998 |
| C[C@H](CCC(=O)O)[C@H]1CC[C@H]2[C@@H]3C(=O)C[C@@H]4CC(=O)CC[C@]4(C)[C@H]3CC(=O)[C@]12C [Dehydrocholic acid] | 0.98 | 0.968 | 0.983 | 0.957 | 1.01 | 0.983 | 0.999 | 0.66 |
| CN1CCN2c3ccccc3Cc3ccccc3C2C1 (configuration not stated) [Mianserine hydrochloride] | 0.986 | 0.986 | 0.868 (active) | 0.956 | 1.03 | 1.03 | 0.994 | 1 |
| CCc1nn(CCCN2CCN(c3cccc(Cl)c3)CC2)c(=O)n1CCOc1ccccc1 [Nefazodone hydrochloride] | 1 | 0.985 | 0.932 | 1.01 | 0.928 | 0.922 | 1 | 0.894 |
| CCc1c(C)[nH]c2c1C(=O)C(CN1CCOCC1)CC2 (configuration not stated) [Molindone hydrochloride] | 1 | 1.02 | 1.04 | 1.01 | 1.03 | 1.05 | 1.02 | 1.01 |
| CC(=O)N[C@@H](CC(C)C)C(=O)O [N-Acetyl-L-leucine] | 1.04 | 1.01 | 1.03 | 1 | 0.99 | 0.997 | 0.999 | 0.996 |
| CN1Cc2c(N)cccc2C(c2ccccc2)C1 (configuration not stated) [Nomifensine maleate] | 0.977 | 1.01 | 0.961 | 0.94 | 1 | 0.987 | 0.997 | 1 |
| CCCCC1C(=O)N(c2ccccc2)N(c2ccccc2)C1=O [Phenylbutazone] | 1.01 | 0.991 | 0.973 | 1.01 | 1.03 | 1.07 | 1 | 0.964 |
| Nc1nc(N)c2nc(-c3ccccc3)c(N)nc2n1 [Triamterene] | 0.942 | 1.06 | 0.99 | 0.95 | 0.973 | 0.971 | 0.954 | 0.939 |
| CC(C)[C@H](N)C(=O)OCCOCn1cnc2c(=O)nc(N)[nH]c21 [Valacyclovir hydrochloride] | 0.993 | 1.03 | 0.995 | 1.01 | 0.999 | 1.02 | 1 | 1.02 |
| NC[C@@H]1O[C@@H](O[C@H]2[C@H](O)[C@@H](O[C@H]3O[C@H](CO)[C@@H](O)[C@H](N)[C@H]3O)[C@H](N)C[C@@H]2N)[C@@H](O)[C@H](O)[C@H]1O [Kanamycin A sulfate] | 1.01 | 1.03 | 1.05 | 1 | 1.01 | 0.992 | 1.01 | 1.01 |
| CC[N+](C)(CC)CCC[n+]1c(-c2ccccc2)c2cc(N)ccc2c2ccc(N)cc21 [Propidium iodide] | 0.998 | 1.06 | 1.08 | 1.01 | 1.05 | 1.06 | 1.01 | 1 |
| CC(=O)[C@@]1(O)CC[C@H]2[C@@H]3C[C@H](C)C4=CC(=O)C=C[C@]4(C)[C@@]3(F)[C@@H](O)C[C@@]21C [Fluorometholone] | 1.01 | 1.03 | 1.05 | 1 | 1 | 1.01 | 1 | 0.987 |
| CN[C@@H]1[C@H](O[C@H]2[C@H](O[C@H]3[C@H](O)[C@@H](O)[C@H](NC(=N)N)[C@@H](O)[C@@H]3NC(=N)N)O[C@@H](C)[C@]2(O)CO)O[C@@H](CO)[C@H](O)[C@H]1O [Dihydrostreptomycin sulfate] | 0.994 | 1.01 | 1.02 | 0.973 | 0.999 | 1.02 | 0.992 | 0.989 |
| OC(CCCN1CCCCC1)(c1ccccc1)c1ccccc1 [Diphenidol hydrochloride] | 0.999 | 1 | 1 | 1.01 | 1.04 | 1.04 | 1 | 0.987 |
| Nc1ccc(S(=O)(=O)Nc2nccs2)cc1 [Sulfathiazole] | 1.02 | 1 | 1.01 | 1.01 | 0.995 | 1.01 | 0.985 | 0.974 |
| Nc1ccc(S(=O)(=O)c2ccc(N)cc2)cc1 [Dapsone] | 0.982 | 0.994 | 0.988 | 1 | 1.01 | 1 | 1 | 0.994 |
| OCCN1C[C@H](O)[C@@H](O)[C@H](O)[C@H]1CO [Miglitol] | 0.991 | 0.971 | 0.986 | 0.991 | 1 | 0.995 | 1.01 | 0.988 |
| CCC(Cc1c(I)cc(I)c(N)c1I)C(=O)O (configuration not stated) [Iopanoic acid] | 1.01 | 1.01 | 1.01 | 0.989 | 0.999 | 1 | 1.01 | 0.987 |
| Cc1ccc(S(=O)(=O)NC(=O)NN2CCCCCC2)cc1 [Tolazamide] | 1.02 | 1.04 | 1.03 | 0.997 | 1.01 | 1.02 | 1.01 | 0.999 |
